Test results as given in ChEMBL document CHEMBL1961873, “Compounds: GSK PKIS; Assays: Nanosyn kinase panel” (2012).

Assays:
[1] = biological target: Tyrosine-protein kinase receptor UFO (Homo sapiens) (UniProt P30530); conditions: at 1 µM
[2] = biological target: Tyrosine-protein kinase Blk (Homo sapiens) (UniProt P51451); conditions: at 0.1 µM
[3] = biological target: Tyrosine-protein kinase Blk (Homo sapiens) (UniProt P51451); conditions: at 1 µM
[4] = biological target: T1, Cytoplasmic tyrosine-protein kinase BMX (Homo sapiens) (UniProt P51813); conditions: at 0.1 µM
T1 sequence (whole entry): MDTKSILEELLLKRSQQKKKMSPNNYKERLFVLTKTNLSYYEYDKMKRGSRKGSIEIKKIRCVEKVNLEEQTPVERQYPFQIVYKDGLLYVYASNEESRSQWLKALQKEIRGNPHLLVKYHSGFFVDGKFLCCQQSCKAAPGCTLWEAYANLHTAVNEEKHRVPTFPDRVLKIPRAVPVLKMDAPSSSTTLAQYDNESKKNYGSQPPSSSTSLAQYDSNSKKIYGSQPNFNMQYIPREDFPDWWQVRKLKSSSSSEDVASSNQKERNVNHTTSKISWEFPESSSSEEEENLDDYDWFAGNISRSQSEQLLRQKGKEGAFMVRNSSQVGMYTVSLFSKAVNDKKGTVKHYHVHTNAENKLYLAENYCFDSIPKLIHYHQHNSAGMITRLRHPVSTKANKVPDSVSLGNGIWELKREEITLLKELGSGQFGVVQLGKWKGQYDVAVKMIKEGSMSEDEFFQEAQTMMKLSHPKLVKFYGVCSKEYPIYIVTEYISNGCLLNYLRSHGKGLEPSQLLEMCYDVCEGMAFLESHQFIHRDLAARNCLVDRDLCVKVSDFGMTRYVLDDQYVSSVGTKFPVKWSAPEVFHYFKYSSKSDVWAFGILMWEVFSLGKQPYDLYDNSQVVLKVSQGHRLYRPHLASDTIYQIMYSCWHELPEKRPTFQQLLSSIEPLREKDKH

[5] = biological target: T1, Cytoplasmic tyrosine-protein kinase BMX (Homo sapiens); conditions: at 1 µM
[6] = biological target: Protein-tyrosine kinase 6 (Homo sapiens) (UniProt Q13882); conditions: at 0.1 µM
[7] = biological target: Protein-tyrosine kinase 6 (Homo sapiens) (UniProt Q13882); conditions: at 1 µM
[8] = biological target: Tyrosine-protein kinase BTK (Homo sapiens) (UniProt Q06187); conditions: at 0.1 µM
Tyrosine-protein kinase BTK (Homo sapiens), sequence (Q06187 whole entry): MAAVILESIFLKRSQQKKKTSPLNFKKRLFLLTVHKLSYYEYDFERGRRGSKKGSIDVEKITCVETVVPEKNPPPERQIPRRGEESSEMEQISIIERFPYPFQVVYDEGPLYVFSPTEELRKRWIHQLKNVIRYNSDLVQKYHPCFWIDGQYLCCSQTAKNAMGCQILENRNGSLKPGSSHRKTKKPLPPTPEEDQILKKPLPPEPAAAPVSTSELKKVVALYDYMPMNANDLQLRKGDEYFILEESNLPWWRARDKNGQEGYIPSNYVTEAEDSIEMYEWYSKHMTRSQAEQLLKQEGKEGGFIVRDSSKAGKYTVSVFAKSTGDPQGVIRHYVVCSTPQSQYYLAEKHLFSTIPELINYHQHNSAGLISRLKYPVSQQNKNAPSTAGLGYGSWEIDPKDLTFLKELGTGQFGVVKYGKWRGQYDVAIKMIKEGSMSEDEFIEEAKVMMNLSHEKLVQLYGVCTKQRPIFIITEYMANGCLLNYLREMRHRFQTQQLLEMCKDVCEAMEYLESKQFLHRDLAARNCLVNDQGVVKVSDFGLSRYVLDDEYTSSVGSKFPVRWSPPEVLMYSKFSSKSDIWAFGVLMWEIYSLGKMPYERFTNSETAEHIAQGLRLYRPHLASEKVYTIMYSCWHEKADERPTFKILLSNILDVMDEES

[9] = biological target: Tyrosine-protein kinase BTK (Homo sapiens) (UniProt Q06187); conditions: at 1 µM
[10] = biological target: Tyrosine-protein kinase CSK (Homo sapiens) (UniProt P41240); conditions: at 0.1 µM
Tyrosine-protein kinase CSK (Homo sapiens), sequence (P41240 2-450 limits assumed): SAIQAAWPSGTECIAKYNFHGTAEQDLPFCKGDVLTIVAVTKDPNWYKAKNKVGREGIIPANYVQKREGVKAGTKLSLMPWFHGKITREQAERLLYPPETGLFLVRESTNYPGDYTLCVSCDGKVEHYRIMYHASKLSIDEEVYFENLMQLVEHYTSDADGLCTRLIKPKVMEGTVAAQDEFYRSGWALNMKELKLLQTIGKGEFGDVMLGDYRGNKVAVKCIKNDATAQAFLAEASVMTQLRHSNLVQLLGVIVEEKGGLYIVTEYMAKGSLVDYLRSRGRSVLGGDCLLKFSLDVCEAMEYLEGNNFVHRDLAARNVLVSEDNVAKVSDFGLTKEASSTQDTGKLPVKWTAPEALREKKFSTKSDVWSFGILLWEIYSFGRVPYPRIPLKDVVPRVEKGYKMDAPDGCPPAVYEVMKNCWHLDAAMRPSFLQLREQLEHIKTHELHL

[11] = biological target: Tyrosine-protein kinase CSK (Homo sapiens) (UniProt P41240); conditions: at 1 µM
[12] = biological target: T2, Discoidin domain-containing receptor 2 (Homo sapiens) (UniProt Q16832); conditions: at 0.1 µM
T2 sequence (whole entry): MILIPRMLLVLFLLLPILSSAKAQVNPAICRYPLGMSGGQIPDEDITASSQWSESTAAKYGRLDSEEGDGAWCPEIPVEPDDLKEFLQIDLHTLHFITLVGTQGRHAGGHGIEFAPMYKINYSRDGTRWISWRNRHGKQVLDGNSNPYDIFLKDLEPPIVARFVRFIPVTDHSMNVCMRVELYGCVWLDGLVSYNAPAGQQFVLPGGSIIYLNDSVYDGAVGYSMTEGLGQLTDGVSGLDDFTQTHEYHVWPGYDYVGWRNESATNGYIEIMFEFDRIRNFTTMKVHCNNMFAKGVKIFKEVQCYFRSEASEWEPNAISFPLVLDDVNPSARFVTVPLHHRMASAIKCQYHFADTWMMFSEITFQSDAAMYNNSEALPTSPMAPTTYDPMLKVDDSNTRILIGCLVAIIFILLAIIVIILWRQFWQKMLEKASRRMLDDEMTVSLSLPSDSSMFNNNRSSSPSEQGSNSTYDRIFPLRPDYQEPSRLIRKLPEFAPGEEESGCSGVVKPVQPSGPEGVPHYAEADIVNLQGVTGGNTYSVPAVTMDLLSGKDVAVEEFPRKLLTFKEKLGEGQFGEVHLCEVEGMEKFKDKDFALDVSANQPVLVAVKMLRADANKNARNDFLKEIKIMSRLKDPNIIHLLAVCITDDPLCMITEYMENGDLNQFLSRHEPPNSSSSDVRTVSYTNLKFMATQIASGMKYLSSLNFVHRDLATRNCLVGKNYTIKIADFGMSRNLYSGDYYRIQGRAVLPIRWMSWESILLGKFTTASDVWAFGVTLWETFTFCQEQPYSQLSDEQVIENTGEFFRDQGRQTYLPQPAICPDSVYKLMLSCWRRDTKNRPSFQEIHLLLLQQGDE

[13] = biological target: T2, Discoidin domain-containing receptor 2 (Homo sapiens); conditions: at 1 µM
[14] = biological target: Epidermal growth factor receptor (Homo sapiens) (UniProt P00533); conditions: at 0.1 µM
Epidermal growth factor receptor (Homo sapiens), sequence (P00533 whole entry): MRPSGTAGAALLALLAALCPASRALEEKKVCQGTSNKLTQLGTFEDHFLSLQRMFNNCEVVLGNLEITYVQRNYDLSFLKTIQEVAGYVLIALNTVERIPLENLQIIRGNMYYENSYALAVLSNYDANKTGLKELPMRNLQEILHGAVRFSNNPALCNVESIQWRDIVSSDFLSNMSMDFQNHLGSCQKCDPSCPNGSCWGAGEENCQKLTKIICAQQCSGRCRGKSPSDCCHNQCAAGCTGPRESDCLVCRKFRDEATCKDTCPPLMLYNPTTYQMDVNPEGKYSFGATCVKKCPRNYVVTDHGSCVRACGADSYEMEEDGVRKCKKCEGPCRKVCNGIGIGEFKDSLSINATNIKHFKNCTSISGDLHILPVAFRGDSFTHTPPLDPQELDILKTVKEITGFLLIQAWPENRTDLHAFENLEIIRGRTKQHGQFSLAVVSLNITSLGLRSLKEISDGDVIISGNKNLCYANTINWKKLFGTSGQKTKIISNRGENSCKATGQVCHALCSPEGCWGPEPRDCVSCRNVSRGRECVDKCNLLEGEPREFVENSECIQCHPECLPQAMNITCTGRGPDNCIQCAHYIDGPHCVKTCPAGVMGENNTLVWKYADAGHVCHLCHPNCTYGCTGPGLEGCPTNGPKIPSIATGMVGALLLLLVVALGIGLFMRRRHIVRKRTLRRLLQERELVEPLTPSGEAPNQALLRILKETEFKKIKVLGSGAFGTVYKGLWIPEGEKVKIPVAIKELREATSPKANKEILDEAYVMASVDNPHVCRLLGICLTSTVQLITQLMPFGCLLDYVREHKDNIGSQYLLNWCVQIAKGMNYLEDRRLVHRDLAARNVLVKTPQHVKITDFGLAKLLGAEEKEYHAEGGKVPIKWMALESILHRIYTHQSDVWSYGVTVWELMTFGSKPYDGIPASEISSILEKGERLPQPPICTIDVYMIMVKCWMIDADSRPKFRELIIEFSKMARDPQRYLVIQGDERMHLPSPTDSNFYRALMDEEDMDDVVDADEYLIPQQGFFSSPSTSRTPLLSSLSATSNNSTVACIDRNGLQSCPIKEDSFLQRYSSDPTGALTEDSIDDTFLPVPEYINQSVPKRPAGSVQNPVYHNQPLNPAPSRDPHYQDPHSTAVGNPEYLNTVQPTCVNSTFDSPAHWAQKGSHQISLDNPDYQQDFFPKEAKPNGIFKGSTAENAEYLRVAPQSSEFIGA

[15] = biological target: Epidermal growth factor receptor (Homo sapiens) (UniProt P00533); conditions: at 1 µM
[16] = test system: Epidermal growth factor receptor (Homo sapiens), P00533 [L858R]; conditions: at 0.1 µM
[17] = test system: Epidermal growth factor receptor (Homo sapiens), P00533 [L858R]; conditions: at 1 µM
[18] = test system: Epidermal growth factor receptor (Homo sapiens), P00533 [L861Q]; conditions: at 0.1 µM
[19] = test system: Epidermal growth factor receptor (Homo sapiens), P00533 [L861Q]; conditions: at 1 µM
[20] = test system: Epidermal growth factor receptor (Homo sapiens), P00533 [T790M]; conditions: at 0.1 µM
Epidermal growth factor receptor (Homo sapiens), P00533 [T790M], sequence (P00533 whole entry T790M): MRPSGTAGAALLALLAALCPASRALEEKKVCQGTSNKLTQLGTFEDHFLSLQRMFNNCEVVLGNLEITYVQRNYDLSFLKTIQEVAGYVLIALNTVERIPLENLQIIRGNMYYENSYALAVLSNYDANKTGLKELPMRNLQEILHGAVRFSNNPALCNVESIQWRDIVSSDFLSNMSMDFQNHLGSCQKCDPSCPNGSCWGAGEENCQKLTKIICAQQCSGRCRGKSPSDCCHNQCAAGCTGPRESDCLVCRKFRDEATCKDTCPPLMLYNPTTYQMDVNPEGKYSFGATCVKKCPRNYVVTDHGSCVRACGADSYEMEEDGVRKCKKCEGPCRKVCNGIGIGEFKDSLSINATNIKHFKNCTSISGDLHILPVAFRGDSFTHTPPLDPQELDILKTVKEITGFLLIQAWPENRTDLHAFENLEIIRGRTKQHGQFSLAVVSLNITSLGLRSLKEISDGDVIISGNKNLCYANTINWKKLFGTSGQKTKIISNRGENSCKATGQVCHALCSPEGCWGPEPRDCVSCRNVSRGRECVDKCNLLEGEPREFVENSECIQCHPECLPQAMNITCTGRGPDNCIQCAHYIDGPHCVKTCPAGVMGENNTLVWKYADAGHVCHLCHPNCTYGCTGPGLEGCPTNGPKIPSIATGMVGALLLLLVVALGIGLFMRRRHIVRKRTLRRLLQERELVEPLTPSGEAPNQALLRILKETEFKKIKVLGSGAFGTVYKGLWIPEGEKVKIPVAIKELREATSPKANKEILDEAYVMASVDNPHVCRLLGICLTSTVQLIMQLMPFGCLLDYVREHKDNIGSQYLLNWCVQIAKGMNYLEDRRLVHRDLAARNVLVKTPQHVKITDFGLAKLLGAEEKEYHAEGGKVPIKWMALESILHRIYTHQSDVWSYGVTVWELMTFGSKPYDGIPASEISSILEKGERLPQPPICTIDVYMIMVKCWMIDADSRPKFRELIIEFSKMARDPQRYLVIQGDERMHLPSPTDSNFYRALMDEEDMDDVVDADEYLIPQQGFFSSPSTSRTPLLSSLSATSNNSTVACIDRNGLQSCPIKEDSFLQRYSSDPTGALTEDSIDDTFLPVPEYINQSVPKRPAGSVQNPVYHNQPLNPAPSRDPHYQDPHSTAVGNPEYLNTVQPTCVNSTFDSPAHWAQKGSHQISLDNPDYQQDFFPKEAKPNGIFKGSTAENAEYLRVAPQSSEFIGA

Tyrosine-protein kinase Blk (Homo sapiens), sequence (P51451 2-505 limits assumed): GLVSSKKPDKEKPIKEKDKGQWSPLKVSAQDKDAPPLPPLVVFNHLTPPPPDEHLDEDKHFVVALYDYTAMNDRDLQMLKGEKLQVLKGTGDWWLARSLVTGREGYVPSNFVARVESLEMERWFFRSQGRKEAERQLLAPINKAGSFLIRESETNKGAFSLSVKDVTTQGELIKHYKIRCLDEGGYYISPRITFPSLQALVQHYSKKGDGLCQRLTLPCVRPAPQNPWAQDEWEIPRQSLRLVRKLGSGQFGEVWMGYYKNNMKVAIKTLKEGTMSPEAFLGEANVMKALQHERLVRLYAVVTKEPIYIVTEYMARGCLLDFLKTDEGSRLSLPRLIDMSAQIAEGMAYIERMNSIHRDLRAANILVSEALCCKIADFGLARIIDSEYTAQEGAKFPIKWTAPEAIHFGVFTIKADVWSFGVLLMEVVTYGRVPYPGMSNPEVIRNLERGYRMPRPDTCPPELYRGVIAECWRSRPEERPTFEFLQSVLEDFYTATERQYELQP
Tyrosine-protein kinase receptor UFO (Homo sapiens), sequence (P30530 whole entry): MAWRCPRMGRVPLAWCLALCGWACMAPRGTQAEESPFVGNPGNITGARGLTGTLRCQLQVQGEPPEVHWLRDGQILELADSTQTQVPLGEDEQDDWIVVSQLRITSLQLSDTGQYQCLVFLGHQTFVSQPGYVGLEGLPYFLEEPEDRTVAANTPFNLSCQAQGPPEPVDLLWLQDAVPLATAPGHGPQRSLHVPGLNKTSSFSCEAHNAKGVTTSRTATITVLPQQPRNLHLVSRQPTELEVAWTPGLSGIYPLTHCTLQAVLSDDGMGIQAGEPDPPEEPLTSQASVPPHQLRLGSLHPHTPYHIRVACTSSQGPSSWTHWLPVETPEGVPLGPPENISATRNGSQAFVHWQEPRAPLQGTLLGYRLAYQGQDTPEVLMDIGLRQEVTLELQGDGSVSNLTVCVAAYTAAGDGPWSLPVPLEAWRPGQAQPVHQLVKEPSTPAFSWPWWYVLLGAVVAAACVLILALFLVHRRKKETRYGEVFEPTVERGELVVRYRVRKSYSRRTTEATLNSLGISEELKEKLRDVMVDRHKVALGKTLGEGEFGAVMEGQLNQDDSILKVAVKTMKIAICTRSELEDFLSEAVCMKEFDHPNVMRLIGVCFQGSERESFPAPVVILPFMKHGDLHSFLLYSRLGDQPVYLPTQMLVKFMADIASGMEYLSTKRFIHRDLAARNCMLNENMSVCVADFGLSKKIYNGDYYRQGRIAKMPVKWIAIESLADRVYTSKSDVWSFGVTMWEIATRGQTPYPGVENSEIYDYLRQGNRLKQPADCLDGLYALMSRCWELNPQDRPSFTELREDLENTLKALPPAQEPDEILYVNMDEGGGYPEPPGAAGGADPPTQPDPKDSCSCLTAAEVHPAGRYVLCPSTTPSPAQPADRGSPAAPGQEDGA

Row | Structure (SMILES) | inhibition [1] | inhibition [2] | inhibition [3] | inhibition [4] | inhibition [5] | inhibition [6] | inhibition [7] | inhibition [8] | inhibition [9] | inhibition [10] | inhibition [11] | inhibition [12] | inhibition [13] | inhibition [14] | inhibition [15] | inhibition [16] | inhibition [17] | inhibition [18] | inhibition [19] | inhibition [20]
1 | [O-][S+]1CCN(Cc2ccc(-c3ccc4ncnc(Nc5ccc(OCc6ccccc6)c(F)c5)c4c3)o2)CC1 | -2.42% | 1.92% | 5.97% | 4.65% | 5.88% | 0.34% | 6.21% | 1.11% | 1.74% | 3.39% | -3.52% | 0.34% | 0.62% | 84.1% | 90.7% | 42.6% | 84.9% | 39.7% | 68.6% | 4.05%
2 | c1cnn2ncc(-c3ccnc(Nc4ccc5c(c4)OCCO5)n3)c2c1 | 10.1% | 3.13% | 9.58% | 1.58% | 14.5% | 6.27% | 13.7% | 1.69% | 3.99% | 4.46% | 14.9% | 2.85% | 2.07% | 1.88% | 4.28% | 3.09% | 11% | 3.71% | 5.7% | 2.81%
3 | CC(=O)Nc1cccc(C#Cc2cncnc2Nc2ccc(OCc3cccc(F)c3)c(Cl)c2)n1 | 1.38% | 1.94% | 1.82% | 1.43% | 0.97% | -2.54% | 1.12% | 0.29% | 0.86% | -1.09% | 3.91% | 2.33% | 1.71% | 69.5% | 77.7% | 24.8% | 72.5% | 29.1% | 55.6% | 0.03%
4 | NC(=O)c1cccc(Nc2nccc(Nc3cccc4[nH]ncc34)n2)c1 | 7.82% | 9.56% | 66.3% | 21.6% | 73.8% | 68.6% | 99.7% | 3.23% | 19.9% | -2.2% | 26.5% | 19.9% | 77.6% | 2.96% | 24.1% | 13.4% | 70.1% | 3.36% | 27.8% | -1.89%
5 | CS(=O)(=O)CCNCc1ccc(-c2ccc3ncnc(Nc4ccc(OCc5ccccc5)c(Cl)c4)c3c2)o1 | 1.26% | 0.85% | 7.53% | 0.69% | 4.31% | 0.7% | 14.7% | -0.28% | 0.13% | 0.67% | 5.6% | 3.48% | 9.08% | 82.5% | 85.6% | 61.7% | 93.6% | 52.9% | 87.6% | 2.68%
6 | Cc1cc(O)cc(C)c1/C=C/c1cncc(-c2nn[nH]n2)c1 | -3.63% | 0.83% | 48.1% | 11.2% | 66.3% | 29.6% | 86.3% | -0.39% | 7.14% | 8.08% | 43.4% | 1.73% | 6.08% | -1.53% | 15.8% | 10.4% | 56.9% | 3.95% | 21.2% | 2.17%
7 | NCc1ccc(-c2nc(-c3ccc(Cl)c(O)c3)c(-c3ccncc3)[nH]2)cc1 | 3.04% | 0.72% | 10.4% | 12.4% | 28.9% | 13.9% | 58.7% | 1.91% | 6.57% | -0.21% | 7.83% | 0.6% | 9.1% | 4.77% | 21.8% | 1.78% | 31.9% | 1.15% | 13.5% | -0.03%
